Measurements taken from PubChem BioAssay.
Records with an inconclusive call do not appear. Activity calls are given as the source filed them.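 Rule for the calls, unless noted: active = viability loss from added drug above about 55%, and viability with drug at most 40%, in both replicates (limit read from the data, passing the limit was not always enough); inconclusive = both conditions met in only one replicate; inactive = neither replicate meets both conditions.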

Experiments:
[1] = reducers of endogenous Her2 protein level, primary screen, SKBR3 breast tumor cells, AlphaScreen, ATP viability (AID 461;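 active = Her2 level under about 52% in both replicate screens, with viability over 70% of control, limit read from the data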;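 for Her2 level: lower value means less Her2 protein in the cells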;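 for viability: percent of carrier control wells set as 100% viability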); conditions: 18-24 h, measured here: SKBR3 viability, ATP luminescence, at 10 µM
[2] = molecular target: Receptor tyrosine-protein kinase erbB-2 (Homo sapiens) (UniProt P04626); experiment: as above; conditions: 18-24 h, at 10 µM, stronger effect = lower value
Receptor tyrosine-protein kinase erbB-2 (Homo sapiens), sequence (P04626 whole entry, looked up): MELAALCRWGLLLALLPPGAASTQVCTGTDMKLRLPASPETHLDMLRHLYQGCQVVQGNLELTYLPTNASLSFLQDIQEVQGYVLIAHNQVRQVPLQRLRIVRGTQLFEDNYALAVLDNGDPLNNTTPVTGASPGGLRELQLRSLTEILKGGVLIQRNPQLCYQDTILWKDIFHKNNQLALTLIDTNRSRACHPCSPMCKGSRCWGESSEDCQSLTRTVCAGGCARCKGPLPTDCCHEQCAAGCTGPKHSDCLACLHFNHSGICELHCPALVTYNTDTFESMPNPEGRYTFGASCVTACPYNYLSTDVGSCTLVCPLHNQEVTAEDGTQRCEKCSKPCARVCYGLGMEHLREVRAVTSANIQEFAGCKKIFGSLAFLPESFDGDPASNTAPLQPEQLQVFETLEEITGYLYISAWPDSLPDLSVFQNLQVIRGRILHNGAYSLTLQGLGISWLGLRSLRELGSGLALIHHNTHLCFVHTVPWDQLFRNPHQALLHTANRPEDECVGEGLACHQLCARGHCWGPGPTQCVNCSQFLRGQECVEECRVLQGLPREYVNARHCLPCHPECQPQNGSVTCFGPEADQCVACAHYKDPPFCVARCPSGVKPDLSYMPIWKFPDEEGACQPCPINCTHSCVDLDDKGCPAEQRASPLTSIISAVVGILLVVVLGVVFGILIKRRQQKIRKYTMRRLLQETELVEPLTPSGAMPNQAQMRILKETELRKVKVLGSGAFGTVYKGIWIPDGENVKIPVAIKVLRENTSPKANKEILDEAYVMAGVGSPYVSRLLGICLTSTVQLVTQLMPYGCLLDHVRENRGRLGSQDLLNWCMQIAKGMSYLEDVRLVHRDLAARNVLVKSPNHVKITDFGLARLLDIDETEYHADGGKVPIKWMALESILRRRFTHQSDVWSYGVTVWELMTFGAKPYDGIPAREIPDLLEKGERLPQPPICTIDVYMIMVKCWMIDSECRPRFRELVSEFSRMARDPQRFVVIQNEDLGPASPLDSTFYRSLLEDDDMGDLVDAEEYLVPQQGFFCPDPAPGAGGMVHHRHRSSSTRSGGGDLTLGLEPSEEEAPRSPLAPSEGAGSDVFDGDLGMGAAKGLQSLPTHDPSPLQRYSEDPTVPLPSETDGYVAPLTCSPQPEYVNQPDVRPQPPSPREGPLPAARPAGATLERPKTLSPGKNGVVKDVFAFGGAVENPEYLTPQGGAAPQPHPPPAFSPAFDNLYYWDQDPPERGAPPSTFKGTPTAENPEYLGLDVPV

[3] = SK-BR-3 cell growth inhibitors, pilot screen, 24 h, human (AID 572;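 active = viability at or below 10% of carrier control in both of two separate runs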;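 note: compound exposure lasted between 18 and 24 h rather than exactly 24 h; 100% = carrier-treated control wells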); conditions: SK-BR-3 viability, CellTiter-Glo luminescence, at 10 µM, stronger effect = lower value
[4] = HUVEC growth inhibition – cell-based, human, primary screen (AID 575;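 active = viability at or below 30% in both replicate assays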;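 note: 100% = median of untreated cell wells with 0.1% DMSO on each plate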); conditions: HUVEC proliferation, CellTiter-Glo luminescence, 72 h; at 10 µM; stronger effect = lower value
[5] = growth inhibitors of H69AR lung tumor, primary screen, human, duplicate replicates (AID 580;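 active = viability at or under a set limit in both replicates, limit being median viability minus 3 SD, cut at about 48% in these data, passing the limit was not always enough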;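 note: 100% = mean luminescence of untreated wells and 0% = no signal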); conditions: H69AR lung tumor cells viability, ATP luminescence, 72 h; at 10 µM; stronger effect = lower value
[6] = reversal of MRP1-mediated doxorubicin resistance, pilot screen, H69AR cells, doxorubicin co-treatment (AID 601); conditions: CellTiter-Glo, 72 h, at 10 µM; for differential viability (reversal): stronger effect = higher value
[7] = 384-well plate pilot, post-Golgi transport modulator project, inhibition of yeast transport mutant growth (AID 636; in the data active = inhibition above about 31%); conditions: absorbance 615 nm, about 18 h, stronger effect = higher value
[8] = growth suppression of yeast trafficking mutant, preliminary HTS, modulators of trafficking downstream of Golgi apparatus project, 1536-format plate, OD 615 nm (AID 637; in the data active = inhibition above about 30%); conditions: yeast transport mutant growth, absorbance 615 nm, 18 h; stronger effect = higher value
[9] = OD615 S. cerevisiae growth inhibition, permissive medium, pilot counter-assay, permissive growth control for S. cerevisiae lifespan shortening project (AID 705;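 active = growth inhibition above 25% in both replicates, a cutoff set 3 SD above the mean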); conditions: OD615, 24 h, at 10 µM, stronger effect = higher value
[10] = Restrictive medium S. cerevisiae growth inhibition, OD615, pilot screen of yeast lifespan reduction project, restrictive growth control (AID 706;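 active = growth inhibition above a set limit, 3 SD over mean compound inhibition, in both replicates, cut at about 43% in these data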;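 note: modified DeaD lifespan yeast strain shifted to restrictive glucose medium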); conditions: OD615, 48 h, at 10 µM, stronger effect = higher value
[11] = viability gain of MRP-1-high H69AR cells under doxorubicin, pilot screen, MRP-1 activator project, CellTiter-Glo, duplicate (AID 807;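 active = viability increase at or above a cutoff of the median across tested compounds plus 3 SD, cut at about 8.5% in these data, passing the limit was not always enough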;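 note: compound pretreatment 18-22 h then 72 h combined with doxorubicin; 0% = doxorubicin alone and 100% = vehicle without doxorubicin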); conditions: H69AR viability with doxorubicin, CellTiter-Glo luminescence; at 10 µM; stronger effect = higher value
[12] = growth suppression of beta-catenin knockout HCT116, pilot screen, human colon tumor cells (AID 823;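 active = cell viability at or below a set limit in both duplicate runs, the limit being the all-compound median minus 4 SD, cut at about 23% in these data, passing the limit was not always enough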;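 note: 0% = wells killed by 20 µM Hyamine and 100% = untreated DMSO cell wells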); conditions: CellTiter-Glo, 60 h, at 10 µM, stronger effect = lower value
[13] = growth suppression of PTEN-deleted HCT116, pilot screen, cell-based, HCT116 clonal line, CellTiter-Glo (AID 824;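 active = viability at or below 27.92% in each of two runs, the all-compound median minus 4 SD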;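 note: 0% = 20 µM Hyamine control and 100% = vehicle cell control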); conditions: 60 h, at 10 µM, stronger effect = lower value
[14] = inhibitors of the yeast RAM network, pilot screen, dse1pr::URA3 reporter, 5-FOA selection (AID 869;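 active = inhibition over a set limit, the all-compound mean plus 3 SD, in both replicate runs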;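 note: 0% = DMSO wells with no growth and 100% = 10 µM 1-NA-PP1 with full growth; RAM network block rescues cells from 5-FOA so hits raise OD615 growth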); conditions: S. cerevisiae dse1pr::URA3 5-FOA growth, OD615, 2 d; at 10 µM; stronger effect = higher value; strain carries analog-sensitive mutant Cbk1 kinase
[15] = RAM signaling pathway blockade in yeast – S. cerevisiae, Pdr1DBD-CYC8 efflux-inhibited sensitized strain, primary screen (AID 1298;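 active = RAM network inhibition above 8.4% in each of two replicates, 3 SD over the compound average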;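 note: 0% = DMSO untreated cells without growth and 100% = 10 µM 1-NA-PP1 full growth; higher means more yeast growth rescued from 5-FOA killing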); conditions: S. cerevisiae cbk1-as DSE1-URA3 strain, 5-FOA growth OD615, 2 d; at 50 µM; stronger effect = higher value
[16] = H69AR cells + 2 uM doxorubicin, measured here: viability with 2 uM doxorubicin, stronger effect = lower value
[17] = H69AR cells, compound alone cytotoxicity

COc1ccc(OCc2nc(C#N)c(N3CCN(c4ccc(OC)cc4)CC3)o2)cc1
inactive: Her2 level [2] 115% | viability [3] 94% | viability [4] 90.6% | viability [5] 94% | differential viability (reversal) ([6]; H69AR cells + 2 uM doxorubicin) 15% | inhibition [7] -3.07% | inhibition [8] -8.17% | growth inhibition [9] -0.985% | growth inhibition [10] -1.77% | viability [12] 72.5% | viability [13] 73.5% | inhibition [14] 1.06% | RAM network inhibition [15] 9.16%
94%: viability [1] | viability [6, 17]
79%: viability [6, 16]
active: viability increase [11] 9.38%

O=C(OCCN=C1NS(=O)(=O)c2ccccc21)C1CC(=O)N(c2ccc(Cl)cc2)C1 (stereo not given)
87.4%: viability [6, 16]
inactive: Her2 level [2] 99.5% | viability [3] 114% | viability [4] 106% | viability [5] 93.2% | differential viability (reversal) ([6]; H69AR cells + 2 uM doxorubicin) 5.78% | inhibition [7] -3.25% | inhibition [8] -1.67% | growth inhibition [9] 6.61% | growth inhibition [10] -8.43% | viability increase [11] -0.51% | viability [12] 107% | viability [13] 101% | inhibition [14] 0.695% | RAM network inhibition [15] -0.53%
114%: viability [1]
93.2%: viability [6, 17]

Cc1ccc(C)c2[nH]c(=O)c(CCNC(=O)c3ccc(S(=O)(=O)N(C)C)cc3)cc12
83.9%: viability [6, 16]
inactive: Her2 level [2] 114% | viability [3] 121% | viability [4] 88.1% | viability [5] 82.3% | differential viability (reversal) ([6]; H69AR cells + 2 uM doxorubicin) -1.57% | inhibition [7] -4.13% | inhibition [8] -4% | growth inhibition [9] -2.9% | growth inhibition [10] -22.2% | viability increase [11] -4.33% | viability [12] 93.2% | viability [13] 81.5% | inhibition [14] 2.99% | RAM network inhibition [15] 3.23%
121%: viability [1]
82.3%: viability [6, 17]

CCOc1ccc(Cn2nnc(C(=O)Nc3ccc(OC)cc3OC)c2N)cc1
inactive: Her2 level [2] 102% | viability [3] 96.5% | viability [4] 67.5% | viability [5] 102% | differential viability (reversal) ([6]; H69AR cells + 2 uM doxorubicin) 2.46% | inhibition [7] -1.07% | inhibition [8] -5.9% | growth inhibition [9] -10.3% | growth inhibition [10] -9.57% | viability increase [11] -4.36% | viability [12] 83.3% | viability [13] 82.8% | inhibition [14] 3.14% | RAM network inhibition [15] 4.87%
102%: viability [6, 17]
96.5%: viability [1]
99.8%: viability [6, 16]

COCCNC(=O)c1cc(-c2cccs2)on1
inactive: Her2 level [2] 77.5% | viability [3] 97% | viability [4] 84.9% | viability [5] 84.7% | differential viability (reversal) ([6]; H69AR cells + 2 uM doxorubicin) 23.6% | inhibition [7] -0.64% | inhibition [8] -4.17% | growth inhibition [9] -0.235% | growth inhibition [10] 2.31% | viability increase [11] -7.54% | viability [12] 67.3% | viability [13] 70.6% | inhibition [14] 0.105% | RAM network inhibition [15] 3.61%
61.1%: viability [6, 16]
84.7%: viability [6, 17]
97%: viability [1]

CC1CCc2nn(CC(=O)Nc3ccc(F)cc3F)cc2C1 (stereo not given)
inactive: Her2 level [2] 97.5% | viability [3] 108% | viability [4] 100% | viability [5] 104% | differential viability (reversal) ([6]; H69AR cells + 2 uM doxorubicin) 14.7% | inhibition [7] -0.93% | inhibition [8] -6.72% | growth inhibition [9] -2.97% | growth inhibition [10] -12.2% | viability increase [11] 1.3% | viability [12] 97.8% | viability [13] 98.3% | inhibition [14] 2.21% | RAM network inhibition [15] -0.77%
108%: viability [1]
104%: viability [6, 17]
89.5%: viability [6, 16]

COc1ccc(-n2ncc3c(N4CCC(C)CC4)ncnc32)cc1
76.6%: viability [6, 17]
100%: viability [1]
41.2%: viability [6, 16]
inactive: Her2 level [2] 106% | viability [3] 100% | viability [4] 56.2% | viability [5] 76.6% | differential viability (reversal) ([6]; H69AR cells + 2 uM doxorubicin) 35.3% | inhibition [7] -4% | inhibition [8] 3% | growth inhibition [9] -1.23% | growth inhibition [10] -0.39% | viability increase [11] -2.39% | viability [12] 101% | viability [13] 93.6% | inhibition [14] 1.94% | RAM network inhibition [15] 1.63%

COc1cccc(-n2c(SCC(=O)N3CCCC3)nc3c([nH]c4ccccc43)c2=O)c1
inactive: Her2 level [2] 80.5% | viability [3] 83% | viability [4] 74.5% | viability [5] 76.1% | differential viability (reversal) ([6]; H69AR cells + 2 uM doxorubicin) -1.79% | inhibition [7] -5.2% | inhibition [8] -1.83% | growth inhibition [9] -8.48% | growth inhibition [10] -21.2% | viability increase [11] -6.23% | viability [12] 90.3% | viability [13] 85.7% | inhibition [14] 1.42% | RAM network inhibition [15] 7.87%
76.1%: viability [6, 17]
83%: viability [1]
77.9%: viability [6, 16]

COc1cccc(-c2nc(CS(=O)(=O)CC(=O)N3CCc4ccccc4C3)c(C)o2)c1
inactive: Her2 level [2] 86.5% | viability [3] 93.5% | viability [4] 93.3% | viability [5] 89.1% | differential viability (reversal) ([6]; H69AR cells + 2 uM doxorubicin) 6% | inhibition [7] -0.67% | inhibition [8] 0.98% | growth inhibition [9] 2.52% | growth inhibition [10] 8.9% | viability increase [11] -2.85% | viability [12] 75.5% | viability [13] 73.7% | inhibition [14] 1.68% | RAM network inhibition [15] 6.29%
83.1%: viability [6, 16]
89.1%: viability [6, 17]
93.5%: viability [1]

CC(C)(C)SCCNC(=O)CSc1ccccc1
102%: viability [1]
91%: viability [6, 16]
101%: viability [6, 17]
inactive: Her2 level [2] 80% | viability [3] 102% | viability [4] 93.3% | viability [5] 101% | differential viability (reversal) ([6]; H69AR cells + 2 uM doxorubicin) 9.85% | inhibition [7] -6.22% | inhibition [8] 1.9% | growth inhibition [9] -0.57% | growth inhibition [10] 9.05% | viability increase [11] -0.61% | viability [12] 107% | viability [13] 98.3% | inhibition [14] 0.055% | RAM network inhibition [15] 4.54%
